Experiment [1] is described as follows: qHTS for Inhibitors of Plasmodium falciparum (DD2) proliferation (AID 504314).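 Also: parasite DNA measured by SYBR Green fluorescence after red cell lysis; plate controls were DMSO vehicle for no effect and artemisinin wells for full effect.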 An outline of the steps: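 Erythrocytes infected with P. falciparum Dd2 (0.3% parasitemia, 2.5% hematocrit) exposed to compound 72 h at 37C, 5% CO2. Parasite DNA quantified by SYBR Green fluorescence after saponin/Triton lysis overnight; normalized to 0.29 uM artemisinin and DMSO.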
Background: In qHTS, concentration-response curves come from the screen itself.

Experiment [2] in a line: qHTS for Inhibitors of Plasmodium falciparum (GB4) proliferation (AID 504315).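 Also: 0% = DMSO vehicle and -100% = 0.29 µM artemisinin control; nearly all actives have a fitted effect of over 50% in size.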 In outline:
(§1)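 Erythrocytes infected with P. falciparum line (0.3% parasitemia, 2.5% hematocrit final) incubated with compounds 72 h at 37 °C, 5% CO2; SYBR Green lysis buffer added, fluorescence read next day. Normalized to 0.29 uM artemisinin and DMSO.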

Experiment [3] in a line: qHTS for Inhibitors of Plasmodium falciparum (7G8) proliferation (AID 504316).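 Also: series mostly up to about 6.7 µM; 0% = DMSO vehicle and -100% = 0.29 µM artemisinin full kill; nearly all actives have a fitted effect of over 65% in size.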 An outline of the steps: as §1
Experiment [4] can be described thus: qHTS for Inhibitors of Plasmodium falciparum (HB3) proliferation (AID 504318).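 Also: 0% = DMSO vehicle and -100% = artemisinin control; nearly all actives have a fitted effect of over 60% in size.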 An outline of the steps: as §1
Experiment [5] in a line: qHTS for Inhibitors of Plasmodium falciparum (CP250) proliferation (AID 504320).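 Also: plate controls were DMSO vehicle for no effect and 0.29 µM artemisinin control for full effect.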 In outline: as §1
Experiment [6] has as its target Atrial natriuretic peptide receptor 1 (Homo sapiens) (UniProt P16066). Description: Natriuretic polypeptide receptor (hNpr1) antagonism - Pilot CMLD screen (AID 1347052; calls by dose curve;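 also: cGMP level read as GloSensor luciferase luminescence after agonist stimulation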; also: potency is read from the fitted curve at half-maximal effect).

Records with an inconclusive call do not appear. A number with no mark means an inactive call. The source made the active and inactive calls. Unless noted, calls follow the shape of the dose curve; as a rule, active = well fitted curve in the direction sought with a large enough effect; inconclusive = small, poorly fitted or top-dose-only effect, or another doubt; inactive = no such curve, though single readings can be large; an effect the other way counts as inactive or inconclusive.

Atrial natriuretic peptide receptor 1 (Homo sapiens), sequence (P16066 whole entry, looked up): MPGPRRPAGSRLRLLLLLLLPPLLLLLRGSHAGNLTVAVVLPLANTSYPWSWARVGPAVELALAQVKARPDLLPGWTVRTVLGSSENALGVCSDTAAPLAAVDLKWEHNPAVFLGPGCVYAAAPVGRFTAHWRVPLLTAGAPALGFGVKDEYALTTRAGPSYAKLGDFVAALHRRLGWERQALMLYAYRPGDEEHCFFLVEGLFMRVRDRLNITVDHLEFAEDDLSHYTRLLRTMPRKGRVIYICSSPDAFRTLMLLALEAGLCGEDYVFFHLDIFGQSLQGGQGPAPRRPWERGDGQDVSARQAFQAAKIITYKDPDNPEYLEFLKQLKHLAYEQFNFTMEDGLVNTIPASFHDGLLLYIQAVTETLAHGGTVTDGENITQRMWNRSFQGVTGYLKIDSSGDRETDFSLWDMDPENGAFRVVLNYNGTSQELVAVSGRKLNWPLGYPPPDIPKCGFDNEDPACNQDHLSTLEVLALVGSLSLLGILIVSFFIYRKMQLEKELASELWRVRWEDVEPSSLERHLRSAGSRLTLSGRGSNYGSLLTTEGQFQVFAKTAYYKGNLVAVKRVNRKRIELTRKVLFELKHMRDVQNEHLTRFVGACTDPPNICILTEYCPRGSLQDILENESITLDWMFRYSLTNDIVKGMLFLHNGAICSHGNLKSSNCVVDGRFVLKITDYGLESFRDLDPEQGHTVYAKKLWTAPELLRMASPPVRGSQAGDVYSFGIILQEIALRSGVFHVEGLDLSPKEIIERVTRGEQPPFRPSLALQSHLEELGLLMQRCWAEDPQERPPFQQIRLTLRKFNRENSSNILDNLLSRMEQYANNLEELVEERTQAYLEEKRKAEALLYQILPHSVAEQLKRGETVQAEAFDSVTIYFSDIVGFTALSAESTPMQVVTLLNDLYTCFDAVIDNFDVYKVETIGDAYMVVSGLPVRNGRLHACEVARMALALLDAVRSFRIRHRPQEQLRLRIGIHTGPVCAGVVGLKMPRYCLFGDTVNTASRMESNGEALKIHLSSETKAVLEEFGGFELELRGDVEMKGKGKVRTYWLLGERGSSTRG

As for `COC(=O)N[C@H](CC(C)=O)c1ccc2c(c1)OCO2`, the Potency entry in experiment [1], in experiment [2], in experiment [3], in experiment [4], in experiment [5] and in experiment [6] was “inactive” each time.
On to `COC(=O)[C@@]1(Cc2ccccc2-c2ccco2)C=C[C@H](C)[C@@H](c2ccccc2)N1C(=O)C(F)(F)F`, for which the Potency entry in experiment [1], in experiment [2], in experiment [3], in experiment [4], in experiment [5] and in experiment [6] was “inactive” in each case.
Regarding `CC1(OC(=O)c2cccs2)C(=O)C=C2C=C3CCCN3C=C2C1=O` (configuration not stated), the activity, negative = inhibition in experiment [1] was -0.249% [at 1.12 µM]. The Potency result in experiment [2], in experiment [3], in experiment [4], in experiment [5] and in experiment [6] was “inactive” each time.
Regarding `Cc1ccc([S+](=O)([O-])N(c2ccccc2)[S+](=O)([O-])C(F)(F)F)cc1`, the Potency entry in experiment [1], in experiment [2], in experiment [3], in experiment [4], in experiment [5] and in experiment [6] was “inactive” each time.
As for `CC1(OC(=O)C2CCCC2)C(=O)C=C2C=C(c3ccsc3)N(CCN3CCOCC3)C=C2C1=O` (configuration not stated), the activity, negative = inhibition in experiment [1] is 1.21% [at 1.12 µM]. In addition, the Potency entry in experiment [2], in experiment [3], in experiment [4], in experiment [5] and in experiment [6] was “inactive” each time.
With `COCC=CC1=CC2=CC(=O)C(C)(OC(=O)c3cnc4ccccc4n3)C(=O)C2=CN1Cc1ccccc1` (configuration not stated), the Potency entry in experiment [1], in experiment [2], in experiment [3], in experiment [4], in experiment [5] and in experiment [6] was “inactive” in each case.
In the case of `COC(=O)C1=C(C(=O)OC)[C@@H]2N(C)c3ccc(OC)cc3[C@@]23C[C@@H](C(=O)OC)N(C(=O)c2cccs2)C3=N1`, the Potency entry in experiment [1], in experiment [2], in experiment [3], in experiment [4], in experiment [5] and in experiment [6] was “inactive” throughout.
As for `COC(=O)[C@@H]1C[C@@]23C(=NN=C(SC)C2Nc2ccccc23)N1C(C)=O` (some centres not stated), the Potency result in experiment [1], in experiment [2], in experiment [3], in experiment [4], in experiment [5] and in experiment [6] was “inactive” in each case.
Consider `CO[C@@H]1c2cc(F)ccc2C(=CCCOC(=O)CC=Cc2ccccc2)[C@H]1C`, for which the Potency entry in experiment [1], in experiment [2], in experiment [3], in experiment [4], in experiment [5] and in experiment [6] was “inactive” in each case.
Turning to `C=CC1=C2C=C(C3CC3)N(C(CO)CO)C=C2C(=O)C(C)(OC(=O)c2ccco2)C1=O` (configuration not stated), the Potency entry in experiment [1], in experiment [2], in experiment [3], in experiment [4], in experiment [5] and in experiment [6] was “inactive” in each case.
On to `COC(=O)CCCC1=CC2=CC(=O)C(C)(O)C(=O)C2=CO1` (configuration not stated), for which the Potency entry in experiment [1], in experiment [2], in experiment [3], in experiment [4], in experiment [5] and in experiment [6] was “inactive” throughout.
With `CN1c2ccccc2[C@@]2(O)C(=O)[C@@]1(C)[C@@H]1c3ccccc3C[C@H]12`, the Potency entry in experiment [1], in experiment [2], in experiment [3], in experiment [4], in experiment [5] and in experiment [6] was “inactive” each time.
Regarding `C=C(CCN1C=C(C(=O)OCC)C(c2ccccc2)NC1=O)c1ccccc1` (configuration not stated), the Potency result in experiment [1], in experiment [2], in experiment [3], in experiment [4], in experiment [5] and in experiment [6] was “inactive” throughout.
Regarding `COC(=O)NC(C(=O)OC)(C(=O)OC)c1ccccc1`, the Potency result in experiment [1], in experiment [2], in experiment [3], in experiment [4], in experiment [5] and in experiment [6] was “inactive” each time.
Take `CCOC(=O)CNC(=O)O[C@H]1C(=O)c2ccc(OC)cc2O[C@@H]1c1ccc2c(c1)OCO2`: the Potency entry in experiment [1], in experiment [2], in experiment [3], in experiment [4], in experiment [5] and in experiment [6] was “inactive” throughout.
Take `CC1(OC(=O)c2ccco2)C(=O)C=C2C=C(c3ccsc3)OC=C2C1=O` (configuration not stated): the Potency result in experiment [1], in experiment [2], in experiment [3], in experiment [4], in experiment [5] and in experiment [6] was “inactive” in each case.
As for `CC1(C)O[C@H]2OC([C@H](O)CON3C(=O)c4ccccc4C3=O)[C@H](O)[C@@H]2O1` (some centres not stated), the Potency result in experiment [1], in experiment [2], in experiment [3], in experiment [4], in experiment [5] and in experiment [6] was “inactive” each time.
For the molecule `CCN1C(=O)[C@@H]2[C@H]3[C@H](O)[C@H](O)CC(=NO[C@H](C)CN4CCCc5nc(C)c(C)cc54)[C@@H]3CC[C@H]2C1=O`, the Potency result in experiment [1], in experiment [2], in experiment [3], in experiment [4], in experiment [5] and in experiment [6] was “inactive” throughout.
`CCN1C(=NCc2cccc(Cl)c2)N[C@@H](CCc2ccccc2)[C@H](C(=O)OC)[C@H]1C`: the Potency result in experiment [1], in experiment [2], in experiment [3], in experiment [4], in experiment [5] and in experiment [6] was “inactive” each time.
Regarding `COCCN1C(=O)N[C@@H](CCc2ccccc2)[C@H](C(C)=O)[C@H]1C`, the Potency entry in experiment [1], in experiment [2], in experiment [3], in experiment [4], in experiment [5] and in experiment [6] was “inactive” in each case.
In the case of `CCN1C(=O)N[C@@H](CCc2ccccc2)[C@@H](C(=O)OC)[C@H]1C`, in experiment [1], the activity, negative = inhibition is 2.52% [at 1.12 µM]. Further, the Potency result in experiment [2], in experiment [3], in experiment [4], in experiment [5] and in experiment [6] was “inactive” in each case.
On to `COC(=O)CC=C[C@@H](C)[C@@H](COc1ccccc1Br)OC`, for which the Potency entry in experiment [1], in experiment [2], in experiment [3], in experiment [4] and in experiment [5] was “inactive” throughout. Moreover, in experiment [6], the Potency is 944 nM (active).
For the molecule `COC(=O)N1C(C)=Cc2ccccc2C1CC(C)=CC(C)=O` (configuration not stated), the Potency result in experiment [1], in experiment [2], in experiment [3], in experiment [4], in experiment [5] and in experiment [6] was “inactive” in each case.
For `COCC1=C(C(=O)OC)C(c2ccccc2)N(C(C)=O)C(=O)N1` (configuration not stated), the Potency entry in experiment [1], in experiment [2], in experiment [3], in experiment [4], in experiment [5] and in experiment [6] was “inactive” each time.
Consider `C=CCN1c2ccccc2[C@]23C[C@@H](C(=O)OC)N(C(=O)Nc4ccccc4F)C2=NC(C(=O)OC)=C(C(=O)OC)[C@H]13`, for which the Potency result in experiment [1], in experiment [2], in experiment [3], in experiment [4], in experiment [5] and in experiment [6] was “inactive” throughout.
Consider `CC1(OC(=O)c2ccc(Cl)nc2)C(=O)C=C2C=C3CCCN3C=C2C1=O` (configuration not stated), for which the Potency entry in experiment [1], in experiment [2], in experiment [3], in experiment [4], in experiment [5] and in experiment [6] was “inactive” throughout.
Turning to `CC(C)(C)c1ccc(O[C@@H]2[C@H](O)CO[C@H]2C=CC#Cc2ccccc2)cc1`, the Potency result in experiment [1], in experiment [2], in experiment [3], in experiment [4], in experiment [5] and in experiment [6] was “inactive” throughout.
